The results in this text go back to PubChem BioAssay (NCI).

Compounds without any hit were thinned out: in the full panel of roughly 83,000, 20% have a hit.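 Growth was measured after 48 h exposure to one concentration of compound in 96-well plates. Values under 10 count as active.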 Values without a mark were called inactive. Activity calls are given as the source filed them.

This assay relates to PC-3 prostate. Nature of the assay: NCI-60 one-dose screen, 48 h (100 = growth as untreated, 0 = no growth, -100 = all killed). As to conditions: 10 µM unless noted. As for the experimental part: Growth inhibition of the PC-3 human tumor cell line is measured as a screen for anti-cancer activity. Cells are grown in 96 well plates and exposed to the test compound for 48 hours. Compounds are tested at a single concentration, which is 10^-5 M for most compounds. The reported endpoint is percent growth (GI% or GIPRCNT), where numbers from 0 - 100% represent growth inhibition, and numbers from -100% - 0 represent cell death. For example, a value of 40 represents 60% growth inhibition. A value of 0 means no net growth occurred over the course of the experiment. A value of -40 indicates 40% of cells at the beginning of the experiment died by the end of the experiment. A value of -100 means all cells are dead at the end of the experiment.
NCI-60 Human Tumor Cell Lines Screen was performed using the standard one-dose NCI protocol, which is described in more detail at https://dtp.cancer.gov/discovery_development/nci-60/default.htm.
Compounds with GIPRCNT values below 10 were considered active. Activity score was based on GIPRCNT using the following formula: […]
Score is 0 for GIPRCNT values of 100 or above, 50 for GIPRCNT values of 0, and 100 for GIPRCNT values of -100.
On to `O=c1[nH]c(-c2ccccn2)nc2sc3c(c12)CCCCCC3`, for which the growth was 41.1%.

On to `Cc1ccc(C)c2c1sc1nc3nc4sc5ccccc5n4c(=N)c3c(=O)n12`, for which the growth was 71.5%. Next, `COc1cccc(OC)c1OC(=O)c1ccccc1`: 106%; `CCOC(=O)c1sc(NC(=O)CN2CCC(Cc3ccccc3)CC2)nc1C`: 93.1%; `COc1ccc(OC2=C(C#N)C(=N)N3c4ccccc4Sc4ccccc4C3N2)cc1` (stereo not given): 88.9%. As for `Cc1ccc(S(=O)(=O)N2CCc3ccc(O)c4c3C2Cc2cc(Cl)ccc2-4)cc1` (stereo not given), the figure is 65.7%. As for `CCSc1nnc2c3cc(Br)ccc3n(C)c2n1`, the figure is 81%; as for `O=C(Nc1ccc(Cl)c(Cl)c1)NC(CO)(CO)CO`, 86.3%; as for `Cc1nc2cc(Nc3nc(N4CCOCC4)nc(N4CCN(C)CC4)n3)ccc2n1Cc1ccccc1`, 96.7%.

As to `O=C1c2ccccc2-c2cn(Cc3ccccc3)c3cccc(c23)C1c1cccnc1` (stereo not given), the growth was 55.4%. As for `COc1cccc(OC(=O)c2ccccc2)c1OC(=O)c1ccccc1`, the figure is 77%. Turning to `COc1cc(NC(=O)COc2ccccc2)c(C(N)=O)cc1OC`, the growth was 30.7%.

In the case of `Nc1nc(-c2ccnc(Cl)c2)nn1-c1nc2ccccc2s1`, the growth was 102%.

Take `Cc1cc(=O)[nH]n1-c1cc(Cl)ccc1N`: the growth was 106%.

In the case of `CC1(C)N=C(N)N=C(N)N1c1cccc(/C=C/C=C/c2cccc([N+](=O)[O-])c2)c1`, the growth is 2.12% (active). As for `c1ccc(-c2nc(N3CCOCC3)c3c4c(sc3n2)CCCCCC4)nc1`, the figure is 32.2%; as for `Cc1nc2cc(Nc3nc(Cl)nc(Nc4ccc(F)cc4)n3)ccc2n1Cc1ccccc1`, 78.8%; as for `O=C1CC2c3cc(-c4cc5ccccc5o4)ccc3CCN2C(=O)N1c1ccccc1` (stereo not given), 51.9%. Turning to `Cc1nn(-c2ccccc2)c2nc3nc4c(c(N)c3c(-c3ccc(Cl)cc3)c12)CCCC4`, the growth is 94.7%. Next, `FCOC(C(F)(F)F)C(F)(F)F`: 106%. Next, `CC1(C)N=C(N)N=C(N)N1c1cccc(OCCOc2cccc([N+](=O)[O-])c2)c1`: 17.8%. Consider `COc1ccc(Sc2ccc3[nH]c(=O)nc(N)c3c2)cc1`, for which the growth was 96.9%.

As to `COc1ccc(/C=C/C(=O)N2CCC(O)CC2)cc1OC1CCCC1`, the growth was 96.5%. Consider `O=C1N/C(=C\c2ccccc2)c2ncccc21`, for which the growth was 102%.

With `O=c1c2c(=NCCN3CCCC3)cc3c(=O)n(CCCN4CCOCC4)c(=O)c4ccc(c(O)n1CCCN1CCOCC1)c2c4-3`, the growth was -20.8% (active). On to `Cc1ccc(S(=O)(=O)N2CCc3ccc(O)c4c3C2CCc2ccccc2-4)cc1` (stereo not given), for which the growth is 95.4%. As for `Cc1ccccc1-c1cc(-c2ccc(Br)s2)[nH]c(=O)c1C#N`, the figure is 98.9%; as for `Cc1ccc(-c2nnc(COc3ccc(-c4nnc(N)s4)cc3)o2)cc1`, 83.9%; as for `OC[C@@H](O)[C@@H](O)CO`, 97.2%.

Consider `CN1CCn2c(c(Sc3ccc(C(=O)NO)cc3)c3ccccc32)C1=O`, for which the growth was -35.2% (active). As for `CCCCCCCCCCCCCCCC[N+]1(C)CCOCC1`, the figure is -52% (active); as for `CSC1=CC(=O)c2ccccc2C1=O`, 67.3%.

`CC(C)(C)[Si](C)(C)OC1[C@@H](O[Si](C)(C)C(C)(C)C)[C@@H](CNC(=O)NC(=O)C(F)(F)F)O[C@H]1n1cnc2c(NC(=O)Nc3ccccc3)ncnc21` (stereo not given in full): the growth was -35.5% (active). Next, `CN1CCN(C(=O)OCCOCCOC(=O)N2CCN(C)CC2)CC1`: 90.1%; `Clc1ccc(Nc2nc(Nc3ccccc3)nc(Nc3ccc(-c4cc(-c5ccc(Cl)cc5)on4)cc3)n2)cc1`: 46.1%; `CCCCCCCC/C=C\CCCCCCCCOc1cccc(CC(=O)NCC[N+](C)(C)C)c1`: 36.4%. As to `O=C1c2cc(S(=O)(=O)O)ccc2C(=O)c2c1cccc2[N+](=O)[O-]`, the growth was 96.3%. Consider `Clc1ccc2c(c1)C[C@H]1C[C@@H](c3cccs3)N2O1`, for which the growth was 91.6%. Next, `Cc1ccc2nc(NC(=O)CSC(=S)N3CCN(Cc4ccccc4)CC3)sc2c1`: -40.2% (active).

In the case of `O=c1nc(NO)[nH]c(=O)n1Cc1ccccc1`, the growth is 98.1%.
